We go through 18 molecules from PubChem BioAssay.

SMILES strings stand for the structures. A number with no mark means an inactive call. For part of these data: Entries with a potency or affinity are not part of this list. Active and inactive are the calls of the source. Unless noted, no rule for the calls is given here.

Assay [1] is described as follows: antimalarial activity against Dd2 strain (AID 2302;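 active = growth inhibition above 50% at the single 2 µM test dose, taken to imply half-maximal potency below 2 µM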;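 also: 0% = DMSO untreated growth and 100% = chloroquine plus artemisinin killed control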). The settings on record: P. falciparum Dd2 in RBCs, LDH growth readout, 72 h; at 2 µM; hits give high values.
Assay [2] in a line: human hepatoma cell viability loss – ATP luminescence, cytotoxicity control for P. falciparum antimalarial project, primary screen (AID 2303;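 active = inhibition above 50%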;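 also: 0% = DMSO wells and 100% = digitonin-killed cells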). The settings on record: HepG2 viability, 24-48 h, at 10 µM, hits give high values.
Assay [3] addresses L-lactate dehydrogenase (Plasmodium falciparum (isolate CDC / Honduras)) (UniProt Q27743). Description: PfLDH activity inhibition – cell lysate, 3D7 strain, counter-screen for P. falciparum growth inhibition project (AID 2304).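 Also: 0% = vehicle and 100% = reference inhibitor.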 Particulars: P. falciparum 3D7 crude extract, LDH APAD/NBT absorbance; at 2 µM; hits give high values.
Assay [4] in a line: inhibition of 3D7 malaria parasite growth – strain 3D7 (AID 2306).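 Also: 0% = DMSO wells and 100% = chloroquine plus artemisinin control wells.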 Particulars: P. falciparum 3D7 erythrocytic growth, LDH absorbance, 72 h; at 2 µM; hits give high values.
In assay [5] the target is Calcium-dependent protein kinase 1 (Plasmodium falciparum (isolate 3D7)) (UniProt P62344). Description: PfCDPK1 kinase inhibitors, biochemical, TCAMS library (AID 1159585; cut-off not given, nearly all actives have IC50 up to about 0.98 µM;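 also: inhibitors leave more ATP so luminescence rises with inhibition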). The settings on record: recombinant PfCDPK1, Kinase-Glo ATP depletion luminescence.
In assay [6] the target is Plasmodium falciparum protein kinase 6 (PK6, PF3D7_1337100) (UniProt Q8IDW1). Description: PfPK6 kinase inhibitors, biochemical, TCAMS library (AID 1159586). Particulars: recombinant PfPK6, Kinase-Glo ATP depletion luminescence.
The target of assay [7] is Protein kinase 7 (PK7), Plasmodium falciparum 3D7 (PF3D7_0213400) (UniProt Q7YTF7). Description: inhibition of Plasmodium PK7 catalytic activity – biochemical, TCAMS antimalarial set, Kinase-Glo luminescence (AID 1159587). Particulars: recombinant PfPK7, Kinase-Glo ATP depletion luminescence.
Assay [8] addresses Calcium-dependent protein kinase 4 (Plasmodium falciparum (isolate 3D7)) (UniProt Q8IBS5). Description: PfCDPK4 kinase inhibitors, biochemical, TCAMS library (AID 1159588; cut-off not given, nearly all actives have IC50 up to about 0.91 µM). The settings on record: recombinant PfCDPK4, Kinase-Glo ATP depletion luminescence.

Sequence of Calcium-dependent protein kinase 1 (Plasmodium falciparum (isolate 3D7)) (P62344 whole entry, looked up): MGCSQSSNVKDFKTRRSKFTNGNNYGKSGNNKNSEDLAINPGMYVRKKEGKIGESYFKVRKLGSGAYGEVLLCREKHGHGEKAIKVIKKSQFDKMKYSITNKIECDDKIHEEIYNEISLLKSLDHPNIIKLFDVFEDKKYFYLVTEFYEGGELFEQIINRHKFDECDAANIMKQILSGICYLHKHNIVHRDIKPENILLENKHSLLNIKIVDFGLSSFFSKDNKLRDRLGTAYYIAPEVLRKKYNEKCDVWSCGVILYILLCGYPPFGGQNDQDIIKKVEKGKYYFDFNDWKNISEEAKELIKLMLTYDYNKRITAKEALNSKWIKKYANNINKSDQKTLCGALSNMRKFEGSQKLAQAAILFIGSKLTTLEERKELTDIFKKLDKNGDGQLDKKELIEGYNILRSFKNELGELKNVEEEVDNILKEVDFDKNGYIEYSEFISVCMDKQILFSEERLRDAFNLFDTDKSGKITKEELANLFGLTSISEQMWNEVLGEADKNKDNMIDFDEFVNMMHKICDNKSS
Sequence of Protein kinase 7 (PK7), Plasmodium falciparum 3D7 (PF3D7_0213400) (Q7YTF7 1-343): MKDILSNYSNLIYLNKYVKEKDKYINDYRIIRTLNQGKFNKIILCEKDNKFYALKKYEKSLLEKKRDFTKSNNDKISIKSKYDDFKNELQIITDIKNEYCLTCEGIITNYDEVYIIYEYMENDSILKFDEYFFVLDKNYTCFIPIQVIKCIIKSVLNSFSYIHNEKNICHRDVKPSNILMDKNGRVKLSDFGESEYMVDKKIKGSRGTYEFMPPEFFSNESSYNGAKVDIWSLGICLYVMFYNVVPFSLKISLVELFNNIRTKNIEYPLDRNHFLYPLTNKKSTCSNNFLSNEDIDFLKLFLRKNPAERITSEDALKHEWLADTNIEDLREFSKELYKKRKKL
Sequence of L-lactate dehydrogenase (Plasmodium falciparum (isolate CDC / Honduras)) (Q27743 whole entry, looked up): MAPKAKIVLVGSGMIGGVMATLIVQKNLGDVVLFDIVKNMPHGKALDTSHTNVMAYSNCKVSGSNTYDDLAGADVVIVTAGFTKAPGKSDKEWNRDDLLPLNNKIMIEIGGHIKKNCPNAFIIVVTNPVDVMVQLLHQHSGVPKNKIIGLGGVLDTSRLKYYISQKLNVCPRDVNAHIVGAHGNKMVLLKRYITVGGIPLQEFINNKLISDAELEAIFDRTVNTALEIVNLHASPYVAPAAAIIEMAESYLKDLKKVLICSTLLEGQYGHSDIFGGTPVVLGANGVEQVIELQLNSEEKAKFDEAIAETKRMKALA
Sequence of Plasmodium falciparum protein kinase 6 (PK6, PF3D7_1337100) (Q8IDW1 1-305): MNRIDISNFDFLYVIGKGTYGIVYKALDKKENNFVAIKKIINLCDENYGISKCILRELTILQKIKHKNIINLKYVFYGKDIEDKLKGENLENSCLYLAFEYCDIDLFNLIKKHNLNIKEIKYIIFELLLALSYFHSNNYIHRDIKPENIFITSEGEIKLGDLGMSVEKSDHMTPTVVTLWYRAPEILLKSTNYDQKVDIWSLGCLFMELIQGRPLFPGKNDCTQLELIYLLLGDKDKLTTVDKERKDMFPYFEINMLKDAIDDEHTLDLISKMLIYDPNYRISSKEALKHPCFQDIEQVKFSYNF
Sequence of Calcium-dependent protein kinase 4 (Plasmodium falciparum (isolate 3D7)) (Q8IBS5 whole entry, looked up): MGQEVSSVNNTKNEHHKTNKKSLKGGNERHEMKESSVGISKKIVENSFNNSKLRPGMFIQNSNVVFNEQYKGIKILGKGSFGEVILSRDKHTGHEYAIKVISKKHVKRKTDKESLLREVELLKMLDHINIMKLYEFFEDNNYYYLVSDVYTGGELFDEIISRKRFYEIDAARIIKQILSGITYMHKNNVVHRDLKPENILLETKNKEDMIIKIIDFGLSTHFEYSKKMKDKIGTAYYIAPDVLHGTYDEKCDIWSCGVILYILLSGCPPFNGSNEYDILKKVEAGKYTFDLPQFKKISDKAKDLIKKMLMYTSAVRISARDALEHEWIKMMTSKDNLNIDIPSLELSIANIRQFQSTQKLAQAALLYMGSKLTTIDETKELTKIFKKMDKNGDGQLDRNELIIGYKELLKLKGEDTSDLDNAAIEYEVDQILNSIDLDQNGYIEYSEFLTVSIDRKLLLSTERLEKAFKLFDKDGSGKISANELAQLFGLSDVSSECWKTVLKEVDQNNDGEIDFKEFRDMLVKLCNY

As to `O=C(NC12CC3CC(CC(C3)C1)C2)C(=O)c1c[nH]c2ccccc12`, the growth inhibition in assay [1] is 2%; in assay [4], 97% (active). The inhibition in assay [2] was 16%; in assay [3], 3%. Further, the outcome in assay [5], in assay [6], in assay [7] and in assay [8] was inactive.

For the molecule `N#CC(c1cccc(Cl)c1)c1ccc2c(C(F)(F)F)cc(C(F)(F)F)nc2n1` (centres undefined), the growth inhibition in assay [1] was 97% (active); in assay [4], 96% (active). The inhibition in assay [2] was 52% (active); in assay [3], 4%. Further, the outcome in assay [5], in assay [6], in assay [7] and in assay [8] was inactive.

For the molecule `C=CCOC(=O)N1CCC(CNCc2ccc(-c3cccc(-c4nc5c(C)cccc5[nH]4)c3)cc2)C1` (centres undefined), the results for the growth inhibition in assay [1] and in assay [4] were 99% (active) and 102% (active), respectively. The inhibition in assay [2] was 25%; in assay [3] it was -5%. Further, the outcome in assay [5], in assay [6], in assay [7] and in assay [8] was inactive.

In the case of `CN1CCN(Cc2cccc(-c3ccc4c(Nc5ccc(Oc6ccccc6)cc5)ccnc4c3)c2)CC1`, the growth inhibition is 100% (active) in assay [1] and 101% (active) in assay [4]. In addition, the inhibition was 41% in assay [2] and 6% in assay [3]. Further, the outcome in assay [5], in assay [6], in assay [7] and in assay [8] was inactive.

For `Cc1c(Cl)cccc1NC(=S)NN=Cc1ccccn1`, the growth inhibition is 85% (active) in assay [1] and 99% (active) in assay [4]. Further, the values for the inhibition in assay [2] and in assay [3] were 58% (active) and 5%, respectively. The outcome in assay [5], in assay [6], in assay [7] and in assay [8] was inactive.

On to `O=C(NC1CCN(Cc2ccccc2)CC1)c1cc(C(=O)NC2CCN(Cc3ccccc3)CC2)cc(C(=O)NC2CCN(Cc3ccccc3)CC2)c1`, for which the growth inhibition in assay [1] and in assay [4] was 100% (active) each time. The values for the inhibition in assay [2] and in assay [3] were 13% and 1%, respectively. The outcome in assay [5], in assay [6], in assay [7] and in assay [8] was inactive.

On to `Clc1ccc(C2CCN(CCCOc3ccc4c(c3)CCNCC4)CC2)cc1`, for which the growth inhibition in assay [1] is 28%; in assay [4] it was 98% (active). Further, the inhibition is 93% (active) in assay [2] and -8% in assay [3]. For the same molecule, the outcome in assay [5], in assay [6], in assay [7] and in assay [8] was inactive.

For `Cc1noc(C)c1-c1ccc2c(Nc3ccc([N+](=O)[O-])cc3)c(C(N)=O)cnc2c1`, the growth inhibition was 98% (active) in assay [1] and 100% (active) in assay [4]. Further, the inhibition in assay [2] and in assay [3] was 4% in each case. For the same molecule, the result in assay [5], in assay [6], in assay [7] and in assay [8] was inactive.

Take `O=C(Nc1ccc(C(=O)Oc2cccc3ccccc23)cc1)N[C@@H](Cc1ccc(O)cc1)C(=O)NC1CCN(Cc2ccc(O)cc2)C1` (some centres undefined): the growth inhibition is -5% in assay [1] and 87% (active) in assay [4]. For the same molecule, the figures for the inhibition in assay [2] and in assay [3] were -1% and 1%, respectively. For the same molecule, the result in assay [5], in assay [6], in assay [7] and in assay [8] was inactive.

`COc1ccc(Cl)cc1N1CCN(CCCNC(=O)c2ccc(-c3nc4cc(Cl)c(Cl)cc4[nH]3)c(C)c2)CC1`: the growth inhibition in assay [1] was -1%; in assay [4], 101% (active). Further, the inhibition in assay [2] is 4%; in assay [3], 2%. The outcome in assay [5], in assay [6], in assay [7] and in assay [8] was inactive.

As to `Cc1ccc2[nH]c(C)c(Br)c(=O)c2c1`, the figures for the growth inhibition in assay [1] and in assay [4] were 84% (active) and 95% (active), respectively. The inhibition in assay [2] was -4%; in assay [3] it was -5%. The result in assay [5], in assay [6], in assay [7] and in assay [8] was inactive.

`CN1CCN(CCCN(Cc2csc(-c3ccc(CNCc4ccccc4)cc3)n2)C(=O)Nc2cc(Cl)cc(Cl)c2)CC1`: the growth inhibition in assay [1] was 45%; in assay [4] it was 103% (active). The inhibition was 34% in assay [2] and -2% in assay [3]. Moreover, the outcome in assay [5], in assay [6], in assay [7] and in assay [8] was inactive.

Take `O=C(Nc1ccccc1)N(Cc1ccc(-c2ccc(CNCc3ccc4c(c3)OCO4)cc2)cc1)C1CCN(Cc2ccccc2)CC1`: the growth inhibition in assay [1] is 41%; in assay [4], 98% (active). Besides, the inhibition was 21% in assay [2] and -1% in assay [3]. The outcome in assay [5], in assay [6], in assay [7] and in assay [8] was inactive.

For the molecule `c1ccc(CNCc2ccc(-c3cccc(-c4nc5ccccc5[nH]4)c3)cc2)cc1`, the growth inhibition is 78% (active) in assay [1] and 101% (active) in assay [4]. The inhibition was 55% (active) in assay [2] and -2% in assay [3]. Besides, the result in assay [5], in assay [6], in assay [7] and in assay [8] was inactive.

On to `CCN(CCCN1CCCCC1)c1cc(C)nc(Nc2ccc(C)cc2Cl)n1`, for which the growth inhibition in assay [1] is 25%; in assay [4] it was 93% (active). The inhibition in assay [2] is 44%; in assay [3], 1%. Further, the result in assay [5], in assay [6], in assay [7] and in assay [8] was inactive.

`O=C(Nc1ccccc1)Nc1ccc(-c2cccc(-c3nc4ccc(C(F)(F)F)cc4[nH]3)c2)cc1`: the growth inhibition was 73% (active) in assay [1] and 101% (active) in assay [4]. In addition, the results for the inhibition in assay [2] and in assay [3] were 59% (active) and 4%, respectively. Also, the result in assay [5], in assay [6], in assay [7] and in assay [8] was inactive.

For `CCOC(=O)C(=CNc1ccc(Cc2cnc(N)nc2N)cc1CC)C(=O)OCC`, the growth inhibition in assay [1] is 7%; in assay [4], 87% (active). Besides, the inhibition is 47% in assay [2] and 1% in assay [3]. The outcome in assay [5], in assay [6], in assay [7] and in assay [8] was inactive.

For `NC(=O)Nc1ccc2c(Nc3ccc(OCc4ccccc4)cc3)ncnc2c1`, the growth inhibition is 20% in assay [1] and 84% (active) in assay [4]. In addition, the inhibition in assay [2] is -1%; in assay [3], 3%. Besides, the result in assay [5], in assay [6], in assay [7] and in assay [8] was inactive.
